Data reported in PubChem BioAssay AID1220 (Sanford-Burnham Center for Chemical Genomics, 2008).
Out of some 190,000 compounds screened, about 1,300 (0.68%) were called active. Rule as the data show it: active = inhibition above about 50%; inactive = the rest. For the sample, actives were picked, then their nearest neighbours and some compounds at random.

Target: Mannose-6-phosphate isomerase (Homo sapiens) (UniProt P34949)
Experiment: human PMI inhibitors, high substrate, primary screen, biochemical, fluorescence intensity, high mannose 6-phosphate (AID 1220)
Conditions: recombinant PMI enzyme, coupled fluorescence intensity; at 20 µM; stronger effect = higher value

Mannose-6-phosphate isomerase (Homo sapiens), sequence (P34949 whole entry, looked up): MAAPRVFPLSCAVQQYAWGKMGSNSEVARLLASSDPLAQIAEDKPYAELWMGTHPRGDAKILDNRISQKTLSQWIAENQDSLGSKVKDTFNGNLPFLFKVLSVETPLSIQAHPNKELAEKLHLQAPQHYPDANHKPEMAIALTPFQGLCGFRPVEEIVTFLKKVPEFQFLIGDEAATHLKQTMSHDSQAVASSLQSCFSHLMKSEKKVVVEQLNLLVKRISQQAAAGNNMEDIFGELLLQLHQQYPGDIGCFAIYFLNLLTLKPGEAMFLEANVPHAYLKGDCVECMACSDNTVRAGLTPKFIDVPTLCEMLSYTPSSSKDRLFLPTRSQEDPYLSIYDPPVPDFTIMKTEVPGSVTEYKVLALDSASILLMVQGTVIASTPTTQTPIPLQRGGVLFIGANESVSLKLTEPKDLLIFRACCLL

Question: `CCN(CC)S(=O)(=O)c1cccc(C(=O)N/N=C/c2ccccc2OCC(=O)O)c1` was tested. Which inhibition did it give?
Answer: 2.8% (inactive)

Question: With `N#C/C(=C\c1cc(Cl)cc(Cl)c1O)C(=O)NC1CCCCC1` as the compound, how does the inhibition read?
Answer: 66.7% (active)

Question: For `Cc1ccc(NC(=O)c2ccc(-n3cccn3)nc2)cc1`, which inhibition is on record?
Answer: 51.4% (active)

Question: Which inhibition does the source give for `COc1ccc2c(c1)CCC1C2=NN(/C(C)=C\C(C)=O)C1c1ccc(F)cc1` (stereo not drawn) here?
Answer: 54.4% (active)

Question: `COc1cccc(C=Nc2ccc3c(c2)OCCO3)c1O` was tested. Which inhibition did it give?
Answer: 34.6% (inactive)

Question: For `O=C(c1cc(-c2ccco2)on1)N1CCOCC1`, which inhibition is on record?
Answer: 26.3% (inactive)

Question: How did the inhibition turn out when `CN(CCO)c1nc(N)c2c(N)nc3c(c2c1C#N)CC(=O)N3Cc1cccs1` was run?
Answer: 33.7% (inactive)

Question: How did the inhibition turn out when `CCCC(=O)NC1=C(C#N)C2(CCCCC2)Cc2ccccc21` was run?
Answer: -7.8% (inactive)

Question: How did the inhibition turn out when `Cc1ccc(NC(=S)Nc2cccc3cnccc23)c(C)c1` was run?
Answer: 25.7% (inactive)

Question: Which inhibition does the source give for `CCOC(=O)c1cccc(-c2ccc(C=O)o2)c1` here?
Answer: 7.1% (inactive)

Question: For `OCCNCC(O)Cn1ccc2ccccc21` (stereo not drawn), which inhibition is on record?
Answer: 12% (inactive)

Question: `O=C(CNc1ccc2ccccc2c1)N/N=C/c1ccc([N+](=O)[O-])o1` was tested. Which inhibition did it give?
Answer: 46.2% (inactive)

Question: With `CCCC(=O)OCCNc1cc(SCc2ccco2)c2nonc2c1[N+](=O)[O-]` as the compound, how does the inhibition read?
Answer: 40.5% (inactive)

Question: How did the inhibition turn out when `Cc1cc(C)nc(NC(=O)c2csnn2)c1` was run?
Answer: -2.9% (inactive)

Question: How did the inhibition turn out when `Nn1cnnc1SCC(=O)Nc1ccc2c(c1)OCCO2` was run?
Answer: 9.6% (inactive)

Question: With `CCOc1cc(N2CCCC2)ccc1[N+](=O)[O-]` as the compound, how does the inhibition read?
Answer: 53.4% (active)

Question: `Cc1ccc(-n2nnnc2SCC(=O)NNC(=O)c2ccc([N+](=O)[O-])cc2)cc1` was tested. Which inhibition did it give?
Answer: 8.5% (inactive)

Question: For `COc1ccc(CN2CCN(Cc3csc(C(C)=O)c3)CC2CCO)c(C)c1C` (stereo not drawn), which inhibition is on record?
Answer: -1.9% (inactive)

Question: With `Cc1cccc(NC(=O)C2(c3ccccc3)CCOCC2)c1` as the compound, how does the inhibition read?
Answer: -5.7% (inactive)

Question: How did the inhibition turn out when `S=C(Nc1ccc(N2CCOCC2)cc1)Nc1ccc2snnc2c1` was run?
Answer: 41% (inactive)

Question: Which inhibition does the source give for `O=C1C2C3C=CC(C3)C2C(=O)N1CNc1ccccc1` (stereo not drawn) here?
Answer: -1% (inactive)

Question: `Cc1noc(C)c1COC(=O)COc1ccc(C#N)cc1` was tested. Which inhibition did it give?
Answer: -4.4% (inactive)

Question: `Cc1sc2ncnc(SCC(=O)N3CCN(C(=O)c4ccco4)CC3)c2c1C` was tested. Which inhibition did it give?
Answer: 6.2% (inactive)

Question: With `Cc1ccc(OCCC(=O)Nc2ccc(C)c(F)c2)cc1` as the compound, how does the inhibition read?
Answer: 16.2% (inactive)

Question: With `O=S(=O)(Nc1c(S(=O)(=O)c2ccccc2)c2nc3ccccc3nc2n1C1CCCCC1)c1ccccc1` as the compound, how does the inhibition read?
Answer: 59.7% (active)

Question: `CC(=O)N1C(=O)/C(=C2\SC(=S)N(NS(=O)(=O)c3ccc(C)cc3)C2=O)c2ccccc21` was tested. Which inhibition did it give?
Answer: 38.2% (inactive)

Question: How did the inhibition turn out when `COc1cc(/C=N/NC(=O)c2cc(C)n(-c3ccc(F)cc3)c2C)cc(OC)c1O` was run?
Answer: 51.9% (active)

Question: `CCOc1ccc(C(=O)N[C@H](C(=O)Nc2cccc(S(=O)(=O)N3CCCCC3)c2)C(C)C)cc1` was tested. Which inhibition did it give?
Answer: 57.6% (active)

Question: For `COc1ccc(OC)c(-c2nnc(NC(=O)C(C)Sc3nncn3C)s2)c1` (stereo not drawn), which inhibition is on record?
Answer: 91.6% (active)

Question: Which inhibition does the source give for `Cc1ccccc1-n1c(SC/C(O)=C(\C#N)c2nc3ccccc3[nH]2)nnc1-c1ccncc1` here?
Answer: 20.6% (inactive)

Question: `O=C(NCCCN1CCCC1=O)C1CCCO1` (stereo not drawn) was tested. Which inhibition did it give?
Answer: 5.1% (inactive)

Question: How did the inhibition turn out when `COc1ccc(NC(C)=O)cc1NC(C)c1nc2sc(C)c(C)c2c(=O)[nH]1` (stereo not drawn) was run?
Answer: 66.6% (active)

Question: How did the inhibition turn out when `CC(C)(C)NC(=O)NC(=O)CN1CCN(c2ccccc2)CC1` was run?
Answer: -4.3% (inactive)

Question: How did the inhibition turn out when `CC(C)CCNC(=O)C(CC(C)C)N(Cc1ccc2c(c1)OCO2)C(=O)c1snc(C(N)=O)c1N` (stereo not drawn) was run?
Answer: 51% (active)

Question: `Cc1c(Cc2ccccc2)sc(/N=C/c2c(O)ccc3ccccc23)c1C(N)=O` was tested. Which inhibition did it give?
Answer: 29.8% (inactive)

Question: How did the inhibition turn out when `O=C(O)c1cccc(N2C(=O)c3cccc(Oc4ccc(Cl)cc4)c3C2=O)c1` was run?
Answer: -8.6% (inactive)

Question: `Cc1ccc(NC(=O)CSc2nnc(C(F)(F)F)n2C)cc1[N+](=O)[O-]` was tested. Which inhibition did it give?
Answer: 2.1% (inactive)

Question: How did the inhibition turn out when `CC1=C(C(=O)OCC2CCCO2)C(c2coc3ccccc3c2=O)C2=C(CC(C)(C)CC2=O)N1` (stereo not drawn) was run?
Answer: -4.3% (inactive)

Question: For `COc1ccc(CNC(=O)C(c2ccncc2)N(C(=O)Cc2cccs2)c2ccccc2)cc1` (stereo not drawn), which inhibition is on record?
Answer: 1.9% (inactive)

Question: How did the inhibition turn out when `CC1Cc2nc(SCC(=O)N3CCCC3)n(C)c(=O)c2S1` (stereo not drawn) was run?
Answer: 9.6% (inactive)

Question: For `CCOC(=O)c1cnc(SC2CC(=O)N(c3ccc(C)cc3)C2=O)nc1N` (stereo not drawn), which inhibition is on record?
Answer: -5.1% (inactive)

Question: For `Cc1ccc2cccc(OCC(=O)Nc3ccc4c(c3)OCO4)c2n1`, which inhibition is on record?
Answer: 15.2% (inactive)

Question: With `CC(=O)Nc1ccc(NC(=O)Cn2c(=O)n(-c3ccc(F)cc3)c(=O)c3oc4ccccc4c32)cc1` as the compound, how does the inhibition read?
Answer: -9.8% (inactive)

Question: `CC1CCN(CC(=O)Nc2sc3c(c2C#N)CCC3)CC1` was tested. Which inhibition did it give?
Answer: -6.5% (inactive)

Question: With `Nc1ccccc1C(=O)N(Cc1ccccc1)Cc1ccccc1` as the compound, how does the inhibition read?
Answer: -1.7% (inactive)

Question: For `COc1ccc(S(=O)(=O)N=C2C=C(C)C(=O)C(C)=C2)cc1`, which inhibition is on record?
Answer: 61.5% (active)

Question: Which inhibition does the source give for `O=C(c1cnn(-c2ccccc2)c1)c1ccccc1O` here?
Answer: 10.1% (inactive)

Question: How did the inhibition turn out when `COc1ccc(NC(=O)c2cccc(S(=O)(=O)N3CCOCC3)c2)cn1` was run?
Answer: -1.9% (inactive)

Question: Which inhibition does the source give for `CCOC(=O)N/N=C/c1ccc(N(CC)CC)cc1O` here?
Answer: 53.3% (active)

Question: For `CCOC(=O)c1c(-c2ccco2)csc1N`, which inhibition is on record?
Answer: 57.9% (active)

Question: `COCCn1c(N)c(C(=O)Nc2sc3c(c2C(=O)OC)CCCC3)c2nc3ccccc3nc21` was tested. Which inhibition did it give?
Answer: 11.1% (inactive)

Question: `O=C(Oc1cccc2cccnc12)c1cccc(-n2cnnn2)c1` was tested. Which inhibition did it give?
Answer: 27.9% (inactive)

Question: How did the inhibition turn out when `COc1ccc(N2CCN(C(=O)c3cccc(F)c3)CC2)c([N+](=O)[O-])c1` was run?
Answer: 11.8% (inactive)

Question: With `COc1ccc(Nc2nnc(Cc3ccc(Cl)cc3)c(=O)[nH]2)c(OC)c1` as the compound, how does the inhibition read?
Answer: 19.1% (inactive)

Question: With `CCOc1c(Cl)cc(CNc2ccc(S(N)(=O)=O)cc2)cc1OC` as the compound, how does the inhibition read?
Answer: -2% (inactive)

Question: How did the inhibition turn out when `S=C(Nc1ccc2cn[nH]c2c1)Nc1ccccc1Cl` was run?
Answer: 42.1% (inactive)

Question: Which inhibition does the source give for `O=CN1CCN(C(C(=O)NC2CCCCC2)c2cc3c(cc2[N+](=O)[O-])OCO3)CC1` (stereo not drawn) here?
Answer: 58.3% (active)

Question: Which inhibition does the source give for `O=C(Nc1cccc(NC(=O)c2ccc3c(c2)OCO3)c1)c1ccccc1` here?
Answer: 6.5% (inactive)

Question: Which inhibition does the source give for `Cc1csc(=Nc2c(C)n(C)n(-c3ccccc3)c2=O)n1-c1ccccc1` here?
Answer: 5.3% (inactive)

Question: How did the inhibition turn out when `COc1ccc(C2CC2/C(=N/OC(=O)c2cccs2)c2ccccc2)cc1` (stereo not drawn) was run?
Answer: 4.3% (inactive)

Question: For `CCOC(=O)n1c(=O)n(Cc2ccc(Cl)c(Cl)c2)c2ccccc21`, which inhibition is on record?
Answer: 12.4% (inactive)

Question: `O=C(Nc1cccc2c1CCCC2)c1ccncc1` was tested. Which inhibition did it give?
Answer: -4% (inactive)

Question: With `Cc1ccccc1-c1nsc(SCC(=O)Nc2ccc3c(c2)OCO3)n1` as the compound, how does the inhibition read?
Answer: 14.2% (inactive)
